Rows were chosen to be rich in hits. Some 3.4% of all compounds tested hit in one or more screens of this group.
FBW7 activator: FBW7 E3 ligase activators, primary screen, biochemical, AlphaScreen, human; AlphaScreen FBW7–phospho-cyclin E peptide binding, activator screen; F-box/WD repeat-containing protein 7 (Homo sapiens), Q969H0; normalized activity (activation), % at 26.1 µM; 650,000 compounds, 0.13% hits; in the data active = normalized activity above about 1.9%;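 also: purified mutant Fbw7 with reduced substrate affinity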
GPR151 ag: activators of human GPR151, primary screen, cell-based, PathHunter beta-arrestin, luminescence; 650,000 compounds, 1% hits; activation, % at 11.2 µM; G-protein coupled receptor 151 (Homo sapiens), Q8TDV0; PathHunter beta-arrestin GPR151 cells; in the data active = activation above about 4.9%;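 also: 0% = median of compound wells and 100% = cells with positive control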
TEAD-YAP inh: TEAD-YAP interaction inhibition, primary screen, TEAD-YAP interaction inhibitor project, luminescence, HEK-TIYL cells; TEAD-Gal4/YAP UAS-luciferase luminescence; inhibition, % at 9.12 µM; 640,000 compounds, 1.4% hits; AID 1259422, 2018; in the data active = inhibition above about 32%;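 also: 0% = median of test compound wells and 100% = reference inhibitor wells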
MITF inh: MITF inhibitors, primary screen, biochemical, AlphaScreen, human | Microphthalmia-associated transcription factor (Homo sapiens), O75030 | AlphaScreen MITF homodimerization, bead proximity signal | inhibition, % at 2.6 µM | 650,000 compounds, 0.91% hits | AID 1259374, 2018; in the data active = inhibition above about 50%;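 also: 0% = vehicle wells with protein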
GPR151 conf act: GPR151 activators, triplicate retest, confirmation, cell-based, PathHunter beta-arrestin, luminescence; shares compounds with GPR151 ag; GPR151 PathHunter beta-arrestin cells, 90 min; % of EA-reagent control over plate median; activation, % at 11.2 µM; 6,700 tested, under 10 active;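 active = mean percent activation across replicates above the confirmation screen cutoff of 4.91%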
GPR119 ag: GPR119 activators in beta-arrestin cells, counter-screen for GPR151 activator project, cell-based, PathHunter beta-arrestin, luminescence, triplicate; shares compounds with GPR151 ag; 90 min; 0 = compound-well median, 100 = enzyme-acceptor control; activation, % at 11.2 µM; 6,700 compounds, 0.3% hits; AID 1508611, 2020;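 active = mean percent activation in the counterscreen above 29.09%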;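 also: counterscreen on off-target GPR119 to flag nonselective hits from the GPR151 activator screen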
Target sequence (Q8TDV5 whole entry, looked up): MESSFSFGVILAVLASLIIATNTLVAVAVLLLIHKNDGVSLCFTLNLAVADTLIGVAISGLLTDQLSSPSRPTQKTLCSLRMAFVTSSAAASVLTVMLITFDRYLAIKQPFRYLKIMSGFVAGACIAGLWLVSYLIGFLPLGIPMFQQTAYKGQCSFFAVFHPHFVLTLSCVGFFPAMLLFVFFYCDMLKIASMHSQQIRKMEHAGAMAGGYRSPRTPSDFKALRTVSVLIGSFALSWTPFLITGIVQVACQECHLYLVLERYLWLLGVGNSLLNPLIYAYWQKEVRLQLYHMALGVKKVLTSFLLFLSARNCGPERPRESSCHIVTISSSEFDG
Numbers without * were called inactive; ! = not confirmed by another sample.

What do the screens show for `CS(=O)(=O)N1CCC(Oc2cccc(C(=O)NCCCOc3cccnc3)c2)CC1`?
FBW7 activator: 0; GPR151 ag: 5.0*; TEAD-YAP inh: 6; MITF inh: 0; GPR151 conf act: 0; GPR119 ag: 5

Results for N[C@@H]1CC[C@H](C(=O)Nc2ccc3[nH]ncc3c2)C1 ?
FBW7 activator: 1; GPR151 ag: -2; TEAD-YAP inh: 1; MITF inh: 10

Results for CN(Cc1nnc(-c2ccccc2)o1)Cc1cc(-c2ncccn2)ccc1O ?
FBW7 activator: 0; GPR151 ag: 11*; TEAD-YAP inh: -2; MITF inh: 6; GPR151 conf act: 0; GPR119 ag: 13

Results for COc1ccc(C2CC(=O)C3=C(C2)NC(C)=C(C(=O)OC(C)C)C3c2ccc(SC)cc2)cc1OC (centres undefined) ?
FBW7 activator: 0; GPR151 ag: 0; TEAD-YAP inh: 14; MITF inh: -1

What do the screens show for `CC(C)N(CCNc1ncnc2nc(NC3CCN(Cc4ccccc4)CC3)[nH]c12)C(C)C`?
FBW7 activator: 0; GPR151 ag: 1; TEAD-YAP inh: 15; MITF inh: 0

How did O=C(NCCCn1ccnc1)c1cc2nc(-c3cccs3)cc(C(F)(F)F)n2n1 do in these assays?
FBW7 activator: 0; GPR151 ag: 7.3*; TEAD-YAP inh: 2; MITF inh: 11; GPR151 conf act: 0; GPR119 ag: 12

What do the screens show for `COc1ccccc1NC(=O)c1ccccc1NC(=O)c1ccccc1`?
FBW7 activator: 2; GPR151 ag: 0; TEAD-YAP inh: 9; MITF inh: 15

How did Nc1nnc(-c2ccc(C(=O)O)cc2)s1 do in these assays?
FBW7 activator: 0; GPR151 ag: 7.6*; TEAD-YAP inh: -5; MITF inh: 5; GPR151 conf act: 1; GPR119 ag: 0

Results for N#Cc1ccccc1C(Br)C(Br)C(=O)O (centres undefined) ?
FBW7 activator: 0; GPR151 ag: 6.0*; TEAD-YAP inh: -5; MITF inh: -2; GPR151 conf act: -1; GPR119 ag: -8

What do the screens show for `c1cn(-c2ccc(Nc3nc4ncnc(Nc5ccc(N6CCOCC6)cc5)c4[nH]3)cc2)cn1`?
FBW7 activator: 0; GPR151 ag: -4; TEAD-YAP inh: 31; MITF inh: -5

Results for CC(C)n1nnnc1C(c1ccccc1F)N1CCN(c2ccccc2)CC1 (centres undefined) ?
FBW7 activator: 0; GPR151 ag: 6.0*; TEAD-YAP inh: 2; MITF inh: -1; GPR151 conf act: 0; GPR119 ag: 10

Results for CCN(CC)C(=O)C1CCCN(Cc2cccc([N+](=O)[O-])c2)C1 (centres undefined) ?
FBW7 activator: 0; GPR151 ag: 3; TEAD-YAP inh: 5; MITF inh: 40

Results for CCNC(=O)C(=O)NCC1CCCN1S(=O)(=O)c1ccccc1 (centres undefined) ?
FBW7 activator: 0; GPR151 ag: 7.2*; TEAD-YAP inh: 0; MITF inh: 23; GPR151 conf act: -1; GPR119 ag: 1

How did COc1ccc(-c2nsc(SCC(=O)Nc3ccc4c(c3)OCCO4)n2)cc1 do in these assays?
FBW7 activator: 0; GPR151 ag: 0; TEAD-YAP inh: -11; MITF inh: 18

How did C=CCC1C=CCC(CC=C)N1C(=O)c1ccccc1[N+](=O)[O-] (centres undefined) do in these assays?
FBW7 activator: 0; GPR151 ag: 9.2*; TEAD-YAP inh: 1; MITF inh: -4; GPR151 conf act: 0; GPR119 ag: -2

How did COC(=O)c1ccc(CSC2=NN3CCS(=O)(=O)N=C3S2)cc1 do in these assays?
FBW7 activator: 0; GPR151 ag: 0; TEAD-YAP inh: 1; MITF inh: -6

Results for Cc1ccc(CNCc2ccco2)cc1 ?
FBW7 activator: 0; GPR151 ag: 7.0*; TEAD-YAP inh: 0; MITF inh: 24; GPR151 conf act: 1; GPR119 ag: 8

How did CN(CC(=O)Nc1ccccc1)S(=O)(=O)c1cccc([N+](=O)[O-])c1 do in these assays?
FBW7 activator: 0; GPR151 ag: 2; TEAD-YAP inh: -6; MITF inh: -6

Results for O=C(Nc1ccccc1)c1ccccc1OCC1CO1 (centres undefined) ?
FBW7 activator: 0; GPR151 ag: 1; TEAD-YAP inh: 4; MITF inh: 2

How did CC1CC(C)CN(S(=O)(=O)c2ccc(F)c(C(=O)Nc3cc(C(F)(F)F)ccc3Cl)c2)C1 (centres undefined) do in these assays?
FBW7 activator: 0; GPR151 ag: -1; TEAD-YAP inh: 0; MITF inh: -1

What do the screens show for `CCOC(=O)CC(C(C)C)N(Cc1ccc(Cl)c([N+](=O)[O-])c1)S(=O)(=O)c1ccc(Cl)cc1` (centres undefined)?
FBW7 activator: 0; GPR151 ag: 9.1*; TEAD-YAP inh: -8; MITF inh: 9; GPR151 conf act: -1; GPR119 ag: -10

Results for O=C(Nc1ccc(F)cc1F)C(=O)N1CCCCC1 ?
FBW7 activator: 0; GPR151 ag: 7.1*; TEAD-YAP inh: -33; MITF inh: -10; GPR151 conf act: 1; GPR119 ag: 3

What do the screens show for `Cc1ccc(-c2cc(C(F)(F)F)n3ncc(C(=O)NC(C)C)c3n2)cc1`?
FBW7 activator: 0; GPR151 ag: 5.0*; TEAD-YAP inh: 1; MITF inh: 5; GPR151 conf act: 0; GPR119 ag: -5

How did N#Cc1c(N)nc2c(oc3ccccc32)c1-c1ccccc1 do in these assays?
FBW7 activator: 0; GPR151 ag: 0; TEAD-YAP inh: -5; MITF inh: 1

What do the screens show for `CC(C)(C)C(=O)N1CCCC(c2nc3c(nnn3Cc3ccccc3)c(=O)[nH]2)C1` (centres undefined)?
FBW7 activator: 0; GPR151 ag: 2; TEAD-YAP inh: -9; MITF inh: 6
